# Measurements from the supplement of paper PMC9023506.
# Counter-ions that a name gives are not always drawn.
# Test system: Danio rerio larvae (5 dpf)
# Assay: habituation to 1-s acoustic pulses, difference vs DMSO (percentage points (treated minus DMSO)); higher = more of the behaviour than the DMSO vehicle control
# Settings: 10 µM; exposure time: 3 h pre-incubation + 3 h imaging
# Experimental: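 5-dpf wild-type zebrafish larvae were imaged in 96-well plates. They were treated with 190 Tocris FDA-approved drugs at 10 µM (1 µl/ml DMSO) for 3 h before and 3 h during imaging at 28.5 °C, 48 larvae per drug. Automated image analysis gave % time moving and optomotor responses. Values are drug group mean minus DMSO vehicle mean (n=844), in percentage points, for 10 behaviours.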
row,SMILES,habituation to 1-s acoustic pulses
1,CC(C)C[C@H]1C(=O)N2CCC[C@H]2[C@]2(O)O[C@](NC(=O)[C@@H]3C=C4c5cccc6[nH]c(Br)c(c56)C[C@H]4N(C)C3)(C(C)C)C(=O)N12 [Bromocriptine mesylate],-3.22
2,C=CCN1C[C@H](C(=O)N(CCCN(C)C)C(=O)NCC)C[C@@H]2c3cccc4[nH]cc(c34)C[C@H]21 [Cabergoline],3.78
3,COc1ccc(C(CN(C)C)C2(O)CCCCC2)cc1 (configuration not stated) [Venlafaxine hydrochloride],-6.08
4,COc1cc2c(cc1OC)C1CC(=O)C(CC(C)C)CN1CC2 (configuration not stated) [Tetrabenazine],1.65
5,Cc1cccc([C@H](C)c2c[nH]cn2)c1C [Dexmedetomidine hydrochloride],-9.7
6,N[C@@H]1C[C@H]1c1ccccc1 [Tranylcypromine hydrochloride],-0.45
7,CC[C@@H](C(N)=O)N1CCCC1=O [Levetiracetam],-2.74
8,C=C1C[C@@H]2[C@H](CC[C@]3(C)C(=O)CC[C@@H]23)[C@@]2(C)C=CC(=O)C=C12 [Exemestane],-0.223
9,O=c1[nH]c2ccccc2n1C1CCN(CCCC(c2ccc(F)cc2)c2ccc(F)cc2)CC1 [Pimozide],-6.41
10,CCN(C)C(=O)Oc1cccc([C@H](C)N(C)C)c1 [Rivastigmine tartrate],-1.77
11,CN1C[C@H](C(=O)N[C@]2(C)O[C@@]3(O)[C@@H]4CCCN4C(=O)[C@H](Cc4ccccc4)N3C2=O)C[C@@H]2c3cccc4[nH]cc(c34)C[C@H]21 [Dihydroergotamine mesylate],1.85
12,CC(O)(CS(=O)(=O)c1ccc(F)cc1)C(=O)Nc1ccc(C#N)c(C(F)(F)F)c1 (configuration not stated) [Bicalutamide],-5.47
